This note sets out measurements from ChEMBL document CHEMBL3988442, “University of Dundee, Small-Polar-MMV Screening Library” (2021).

Chain of Sialic acid-binding Ig-like lectin 9 (Homo sapiens) (Q9Y336 whole entry): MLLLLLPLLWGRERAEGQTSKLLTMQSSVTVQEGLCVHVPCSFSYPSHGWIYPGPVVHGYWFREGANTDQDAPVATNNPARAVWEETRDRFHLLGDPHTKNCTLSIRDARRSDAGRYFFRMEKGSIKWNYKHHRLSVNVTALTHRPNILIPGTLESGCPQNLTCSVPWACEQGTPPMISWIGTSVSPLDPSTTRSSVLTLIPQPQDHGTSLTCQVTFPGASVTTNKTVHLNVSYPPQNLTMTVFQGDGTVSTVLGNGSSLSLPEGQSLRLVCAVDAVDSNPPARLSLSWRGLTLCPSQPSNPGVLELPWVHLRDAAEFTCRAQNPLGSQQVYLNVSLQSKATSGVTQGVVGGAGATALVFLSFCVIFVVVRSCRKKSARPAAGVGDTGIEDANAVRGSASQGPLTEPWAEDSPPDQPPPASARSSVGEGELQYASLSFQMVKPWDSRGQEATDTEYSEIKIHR

This test concerns the target Sialic acid-binding Ig-like lectin 9 (Homo sapiens) (UniProt Q9Y336). The test can be described thus: Hs-Siglec9 ALPHAscreen SOP 20170721. The arrangement: scale not given: direction of the effect not stated beside the values. As to conditions: 10 µM. (Bead proximity is the source of the signal in Alpha formats.)
Consider `CN(CCO)Cc1nnc(C2CCN(C(=O)c3cccnc3)CC2)n1C`, for which the Percent Effect was determined as 14.9%. The result for `CN(C)C(=O)NC1COC2(CCN(C(=O)Nc3ccccc3)CC2)C1` (centres undefined) reads -7.63%. The result for `Cc1cc(C)c(CNC(=O)NCC(O)COc2ccccc2)c(=O)[nH]1` (centres undefined) reads 1.32%; that for `CCc1cnc2c(c1NCc1ccncc1)c(=O)n(C)c(=O)n2C`, -0.488%. On to `c1cc(C2CCCN2Cc2nnnn2C2CC2)cs1` (centres undefined), for which the Percent Effect was -8.8%. The result for `O=C(CC1CC1)N1CCn2cc(Cn3cncn3)nc2C1` reads 3.11%. For `CN1CCN(Cc2cn3c(n2)CN(C(=O)N2CCOCC2)CC3)CC1`, the Percent Effect came to 22.1%. The result for `CC(C)c1nc(C(=O)N2CCCC(n3cncn3)C2)c[nH]1` (centres undefined) reads 3.06%; that for `CC(C)Cc1cc(C(=O)NCc2nnc[nH]2)[nH]n1`, 7.63%.

On to `Cn1c(C(F)(F)F)nn(CCNC(=O)CSCc2ccccc2)c1=O`, for which the Percent Effect amounted to 4.38%. Then `O=C(NCCn1ccc(-c2ccncc2)n1)c1ccncc1`, with 8.72%. The result for `CCn1cc(N)c(C(=O)NCc2cnn(C)c2)n1` reads 0.256%. Regarding `COc1c(CNCc2ccnc(N3CCCC3)c2)c(C)nn1C`, the Percent Effect turned out to be 2.4%. Then `COCCn1cc(C(=O)N2CCCC2c2cc(C)no2)ccc1=O` (centres undefined), with 2.51%.

Regarding `CC(C)C(=O)NCCCn1ncc2c(Cl)cccc21`, the Percent Effect was 17.2%. The result for `Cc1c[nH]c(CN(C)C(=O)c2cccc(CCC(C)(C)O)c2)n1` reads 15.8%; that for `CC(O)CC(C)(C)CNC(=O)NCc1cccc(-n2ccnc2)c1` (centres undefined), -7.44%. Turning to `CN(C)C(C)(C)CNC(=O)C(C)(C)c1ccccc1F`, the Percent Effect is 4.5%. The result for `Cc1cnn(CC2CCCN2C(=O)c2cc3ccccc3[nH]2)c1` (centres undefined) reads -0.244%. On to `Cc1ccc(C(=O)N2CCN(S(C)(=O)=O)CC2)cc1N1CCNC1=O`, for which the Percent Effect was 15.8%. The result for `CC(=O)c1ccccc1C(=O)NCC1(CO)CC1` reads 7.79%. The result for `Cn1nc(CNC(=O)C2COc3ccccc3O2)cc1C1CC1` (centres undefined) reads -1.75%; that for `CN(CCCc1cnn(C)c1)C(=O)C1CCOC1` (centres undefined), 1.94%; that for `CC(NC(=O)NCC1(c2ccccc2)CCC1)c1nncn1C` (centres undefined), -5.58%. Then `CN(C)Cc1cc(=O)n2c(n1)CN(C(=O)Cc1ccsc1)CCC2`, with -0.795%. For the compound `COCCCNC(=O)CN(C)C(=O)c1cc(C)sc1C`, the Percent Effect came out at 1.88%. Then `Cn1c(CN2CCCC2)nnc1C1CCCN(C(=O)C2CCOCC2)C1` (centres undefined), with 28.6%; and `COc1ccc(NC(C)=O)c(N2CCN(C(C)=O)CC2)n1`, with -3.66%; and `CC(=O)NCCc1cc(N2CCN(C(C)=O)CC2)nc(C2CC2)n1`, with -0.0242%.

As for `NC(=O)CC1CCN(C(=O)CCOc2ccc(Cl)cc2)CC1`, the Percent Effect is 4.69%. The result for `CCn1ccnc1CN1CCCC(CO)(Cc2cccc(Cl)c2)C1` (centres undefined) reads 28.9%. The result for `COc1cccc(C(=O)NS(=O)(=O)c2cccc(C#N)c2)c1OC` reads 1.98%; that for `Cc1csc(N2CCN(CCc3ccccn3)CC2C)n1` (centres undefined), 9.14%; that for `Cn1nnc2c1CCN(Cc1ccccc1)C2COCC1CC1` (centres undefined), -0.164%. Then `c1ccc(-c2noc3c2CN(CC2CC2)CC3)cc1`, with -1.17%. With `CC(C)(C)c1n[nH]c(C2CN(C(=O)c3csnn3)CCO2)n1` (centres undefined), the Percent Effect turned out to be 7.53%. On to `O=C(NC[C@H]1OC[C@@H]2CCN(Cc3ccco3)C[C@@H]21)c1ccsc1`, for which the Percent Effect was determined as 8.5%. The result for `CS(=O)(=O)NC[C@]12COC[C@H]1CN(C(=O)c1ccoc1)C2` reads 7.59%. `Cc1nn(C)c(N(C)C)c1CNCc1ccccc1CN(C)C`: the Percent Effect was -7.18%.
